31 sequences from PMC12820563, “FoxP3 forms a head-to-head dimer in vivo and stabilizes its multimerization on adjacent microsatellites” can be followed below.

In all, about 16,000 sequences were measured (“rpm ratio (pull-down/input)”: median about 0.5, highest 2% from about 5.5 on). The full list was thinned out, with the highest values kept by preference.

This experiment deals with T1, MBP-FoxP3dN (Mus musculus, UniProt Q99JB6 188-423).
T1 sequence: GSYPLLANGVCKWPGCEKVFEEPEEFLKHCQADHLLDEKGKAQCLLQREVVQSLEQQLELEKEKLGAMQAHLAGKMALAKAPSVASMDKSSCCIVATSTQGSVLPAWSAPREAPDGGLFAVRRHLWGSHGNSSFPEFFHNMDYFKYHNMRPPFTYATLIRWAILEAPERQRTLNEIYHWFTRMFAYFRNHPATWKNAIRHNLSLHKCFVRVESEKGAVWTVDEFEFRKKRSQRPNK
The experiment can be described thus: PD-seq (MBP pull-down with sequencing); 20 mM Tris-HCl pH 7.5, 100 mM NaCl, 1.5 mM MgCl2, 0.4 uM protein, 0.1 uM dsDNA library, 30 min, room temperature, amylose pull-down; high values mean tight binding. As to conditions: protein: recombinant; tags: His6-MBP; chain copies: 2; dsDNA, one strand shown. The gist of the method: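 Binding is the reads-per-million enrichment of pull-down relative to input, pooled across replicates. For this, 0.4 µM His6-MBP-tagged mouse FoxP3 or FoxP1 fragment lacking the N-terminus, made in E. coli, was incubated with 0.1 µM Klenow-filled double-stranded degenerate DNA library for 30 min at room temperature in Tris pH 7.5 buffer with NaCl and MgCl2. Complexes bound to amylose resin were washed three times before proteinase K released the DNA for PCR barcoding and Illumina sequencing.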
In the case of “GATGATTGTTCTCCCAGCTGATGAATTGCCTCGGTCGAGTAAACAAATTTTCCTAATCTTTCTGTTCAAGCGCCATCTAC”, the binding signal is 0.565 RPM ratio (pull-down/input). Then “GATGATTGTTCTCCCAGCTGATGAATTTATCGCCTCGAGTAAACAAATTTTCCTAATCTTTCTGTTCAAGCGCCATCTAC”, with 1.07 RPM ratio (pull-down/input). “GATGATTGTTCTCCCAGCTGATGAATTTGTTGGGTCGAGTAAACAAATTTTCCTAATCTTTCTGTTCAAGCGCCATCTAC”: the binding signal is 7.61 RPM ratio (pull-down/input). The result for “GATGATTGTTCTCCCAGCTGATGAATTTCCGTGCTCGAGTAAACAAATTTTCCTAATCTTTCTGTTCAAGCGCCATCTAC” reads 0.332 RPM ratio (pull-down/input); that for “GATGATTGTTCTCCCAGCTGATGAATTGTCCTATTCGAGTAAACAAATTTTCCTAATCTTTCTGTTCAAGCGCCATCTAC”, 0.45 RPM ratio (pull-down/input). Turning to “GATGATTGTTCTCCCAGCTGATGAATTAAGTGAATCGAGTAAACAAATTTTCCTAATCTTTCTGTTCAAGCGCCATCTAC”, the binding signal is 0.328 RPM ratio (pull-down/input). The result for “GATGATTGTTCTCCCAGCTGATGAATTGGCGTCCTCGAGTAAACAAATTTTCCTAATCTTTCTGTTCAAGCGCCATCTAC” reads 1.06 RPM ratio (pull-down/input); that for “GATGATTGTTCTCCCAGCTGATGAATTTACTTCTTCGAGTAAACAAATTTTCCTAATCTTTCTGTTCAAGCGCCATCTAC”, 0.632 RPM ratio (pull-down/input). On to “GATGATTGTTCTCCCAGCTGATGAATTTGCCTTTTCGAGTAAACAAATTTTCCTAATCTTTCTGTTCAAGCGCCATCTAC”, for which the binding signal was 2.1 RPM ratio (pull-down/input). The result for “GATGATTGTTCTCCCAGCTGATGAATTTCGCCTCTCGAGTAAACAAATTTTCCTAATCTTTCTGTTCAAGCGCCATCTAC” reads 6.04 RPM ratio (pull-down/input). Then “GATGATTGTTCTCCCAGCTGATGAATTATTTATTTCGAGTAAACAAATTTTCCTAATCTTTCTGTTCAAGCGCCATCTAC”, with 2.74 RPM ratio (pull-down/input); and “GATGATTGTTCTCCCAGCTGATGAATTCTAGCTGTCGAGTAAACAAATTTTCCTAATCTTTCTGTTCAAGCGCCATCTAC”, with 0.392 RPM ratio (pull-down/input); and “GATGATTGTTCTCCCAGCTGATGAATTGGTTTGGTCGAGTAAACAAATTTTCCTAATCTTTCTGTTCAAGCGCCATCTAC”, with 3.6 RPM ratio (pull-down/input). Then “GATGATTGTTCTCCCAGCTGATGAATTATAAAGATCGAGTAAACAAATTTTCCTAATCTTTCTGTTCAAGCGCCATCTAC”, with 0.233 RPM ratio (pull-down/input); and “GATGATTGTTCTCCCAGCTGATGAATTTGCAGTATCGAGTAAACAAATTTTCCTAATCTTTCTGTTCAAGCGCCATCTAC”, with 1.49 RPM ratio (pull-down/input).

Consider “GATGATTGTTCTCCCAGCTGATGAATTCTTTGTCTCGAGTAAACAAATTTTCCTAATCTTTCTGTTCAAGCGCCATCTAC”, for which the binding signal is 0.413 RPM ratio (pull-down/input).

For “GATGATTGTTCTCCCAGCTGATGAATTCAGCATGTCGAGTAAACAAATTTTCCTAATCTTTCTGTTCAAGCGCCATCTAC”, the binding signal is 4.71 RPM ratio (pull-down/input). Turning to “GATGATTGTTCTCCCAGCTGATGAATTGTCTGTGTCGAGTAAACAAATTTTCCTAATCTTTCTGTTCAAGCGCCATCTAC”, the binding signal is 0.563 RPM ratio (pull-down/input). In the case of “GATGATTGTTCTCCCAGCTGATGAATTTATACCTTCGAGTAAACAAATTTTCCTAATCTTTCTGTTCAAGCGCCATCTAC”, the binding signal is 0.85 RPM ratio (pull-down/input). Then “GATGATTGTTCTCCCAGCTGATGAATTTTGATATTCGAGTAAACAAATTTTCCTAATCTTTCTGTTCAAGCGCCATCTAC”, with 3.34 RPM ratio (pull-down/input); and “GATGATTGTTCTCCCAGCTGATGAATTAGTTTGCTCGAGTAAACAAATTTTCCTAATCTTTCTGTTCAAGCGCCATCTAC”, with 5.59 RPM ratio (pull-down/input).

Turning to “GATGATTGTTCTCCCAGCTGATGAATTGTAGCCGTCGAGTAAACAAATTTTCCTAATCTTTCTGTTCAAGCGCCATCTAC”, the binding signal is 0.622 RPM ratio (pull-down/input). The result for “GATGATTGTTCTCCCAGCTGATGAATTTGTTGCGTCGAGTAAACAAATTTTCCTAATCTTTCTGTTCAAGCGCCATCTAC” reads 6.75 RPM ratio (pull-down/input); that for “GATGATTGTTCTCCCAGCTGATGAATTTGTTGAGTCGAGTAAACAAATTTTCCTAATCTTTCTGTTCAAGCGCCATCTAC”, 5.53 RPM ratio (pull-down/input); that for “GATGATTGTTCTCCCAGCTGATGAATTGTGGCATTCGAGTAAACAAATTTTCCTAATCTTTCTGTTCAAGCGCCATCTAC”, 6.18 RPM ratio (pull-down/input). Turning to “GATGATTGTTCTCCCAGCTGATGAATTTCGGCATTCGAGTAAACAAATTTTCCTAATCTTTCTGTTCAAGCGCCATCTAC”, the binding signal was 5.76 RPM ratio (pull-down/input).

In the case of “GATGATTGTTCTCCCAGCTGATGAATTTCGAACCTCGAGTAAACAAATTTTCCTAATCTTTCTGTTCAAGCGCCATCTAC”, the binding signal was 0.301 RPM ratio (pull-down/input).

“GATGATTGTTCTCCCAGCTGATGAATTCTTGGGATCGAGTAAACAAATTTTCCTAATCTTTCTGTTCAAGCGCCATCTAC”: the binding signal is 0.227 RPM ratio (pull-down/input). In the case of “GATGATTGTTCTCCCAGCTGATGAATTTGTATGCTCGAGTAAACAAATTTTCCTAATCTTTCTGTTCAAGCGCCATCTAC”, the binding signal is 6.51 RPM ratio (pull-down/input). The result for “GATGATTGTTCTCCCAGCTGATGAATTGCCCAAATCGAGTAAACAAATTTTCCTAATCTTTCTGTTCAAGCGCCATCTAC” reads 0.385 RPM ratio (pull-down/input); that for “GATGATTGTTCTCCCAGCTGATGAATTAGTAGTTTCGAGTAAACAAATTTTCCTAATCTTTCTGTTCAAGCGCCATCTAC”, 1.93 RPM ratio (pull-down/input).
